# Test results as given in PubChem BioAssay (EPA / NIEHS).
# Records with an inconclusive call do not appear. Active and inactive are the calls of the source. The calls were made as follows: active = hit-call score of the fitted dose curve at least 0.9, where 1 is the maximum; inconclusive = response in the unintended direction; inactive = score below 0.9.
# Target: Nuclear receptor subfamily 1 group I member 2 (Homo sapiens) (UniProt O75469)
# Assay: ATG_PXR_TRANS: Attagene TRANS-FACTORIAL HepG2 Assay for human Pregnane X Receptor (PXR) (AID 2283008)
# Method: ATG_TRANS is a cell-based, multiplexed-readout assay that uses HepG2, a human liver cell line, with measurements taken at 24 hours after chemical dosing in a 24-well plate.ATG_PXR_TRANS is one of 30 assay component(s) measured or calculated from the ATG_TRANS assay. It is designed to make measurements of mRNA induction, a form of inducible reporter, as detected with fluorescence intensity signals by Reverse transcription polymerase chain reaction (RT-PCR) and Capillary electrophoresis technology.Data from the assay component ATG_PXR_TRANS was analyzed into 1 assay endpoint. This assay endpoint, ATG_PXR_TRANS, was analyzed in the positive analysis fitting direction relative to DMSO as the negative control and baseline of activity. Using a type of inducible reporter, measures of mRNA for gain-of-signal activity can be used to understand the reporter gene at the transcription factor-level as they relate to the gene NR1I2. Furthermore, this assay endpoint can be referred to as a primary readout, because this assay has produced multiple assay endpoints where this one serves a reporter gene function. To generalize the intended target to other relatable targets, this assay endpoint is annotated to the nuclear receptor intended target family, where the subfamily is non-steroidal.
# Human liver HepG2 cells are transiently transfected with multiple reporter transcription units (MRTUs) in 6-well plates using FuGene 6 reagent (Roche; 3 ml FuGene/1 mg DNA). The MRTU constructs are regulated by a cis-regulating element (promoter). […] A major difference between the CIS and TRANS system is that in CIS activities of endogenous TFs are measured, whereas the TRANS assay evaluates changes in activities of exogenous, chimeric NR-Gal4 proteins. […] At the end of 24 hour incubation, total RNA was isolated using TriZol reagent (Invitrogen). The isolated RNA is then reverse-transcribed using oligo(dT) primer and Mo-MLV reverse transcriptase (Invitrogen) with DNAse I (Ambion) treatment for 30 min. The one-tenth of the produced cDNA was amplified by PCR using Taq DNA polymerase (Invitrogen) and two reporter sequence-specific primers. The PCR products were fluorescently labeled by primer extension with 6-arboxyfluorescein (6-FAM) 5'-labeled reporter sequence-specific primer (2 min at 95 C, 20 s at 68 C and 10 min at 72 C) and these products were digested with 5U of HpaI (New England Biolabs) for 2h at 37 C. The fragments were purified using Qiaquick PCR columns (Qiagen), analyzed on an ABI 3130xL genetic analyzer (Applied Biosystems) with peak positions identified by using a set of X-rhodamine (ROX)-labeled MapMarker1000 molecular weight standards (BioVentures). The raw capillary electrophoresis data was processed using Attagraph software (Attagene).
# Sequence of Nuclear receptor subfamily 1 group I member 2 (Homo sapiens) (O75469 whole entry, looked up): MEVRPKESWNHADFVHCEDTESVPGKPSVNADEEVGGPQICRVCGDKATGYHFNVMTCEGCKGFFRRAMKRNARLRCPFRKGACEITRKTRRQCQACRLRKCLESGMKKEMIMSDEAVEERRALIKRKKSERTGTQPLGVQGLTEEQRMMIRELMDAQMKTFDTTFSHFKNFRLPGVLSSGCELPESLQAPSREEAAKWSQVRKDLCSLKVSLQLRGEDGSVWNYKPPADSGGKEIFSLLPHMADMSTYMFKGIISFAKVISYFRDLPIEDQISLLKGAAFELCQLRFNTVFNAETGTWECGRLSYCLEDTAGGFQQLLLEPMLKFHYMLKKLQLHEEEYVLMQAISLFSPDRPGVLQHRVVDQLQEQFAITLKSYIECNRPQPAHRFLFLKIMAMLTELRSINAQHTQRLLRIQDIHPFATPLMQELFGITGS
SMILES,outcome,AC50
COc1ccc2[nH]cc(CCNC(C)=O)c2c1,inactive,–
NC(=O)c1cnccn1,inactive,–
CC12CCC(C1)C(C)(C)C2O (stereo not given),inactive,–
CCCCCCCCCCO[C@@H]1O[C@H](CO)[C@@H](O)[C@H](O)[C@H]1O,inactive,–
CCOC(=O)CC1(C)OCC(C)O1 (stereo not given),inactive,–
Nc1ccc(O)c(N)c1,inactive,–
S=c1[nH][nH]c(=S)s1,inactive,–
CCC(=O)OC/C=C(\C)CCC=C(C)C,inactive,–
O=C(OCc1ccccc1)c1ccccc1O,–,62.7 µM (active)
C=C(C)CCCC(C)CCO (stereo not given),–,9.99 µM (active)
CC(=O)c1ccc(O)cc1,inactive,–
CC(CO)c1ccccc1 (stereo not given),inactive,–
CC(=O)CC(=O)N(C)C,inactive,–
CCO[Si](CC)(OCC)OCC,–,2.84 µM (active)
C=CCOC(=O)/C=C\C(=O)OCC=C,inactive,–
O=C(O)c1ccco1,inactive,–
CCCCCCCCCO,inactive,–
CC1=CCC(=C(C)C)CC1,–,6.82 µM (active)
C=CC(C)(CCC=C(C)C)OC(=O)CC (stereo not given),inactive,–
CC(CO)(CO)[N+](=O)[O-],inactive,–

SMILES,outcome,AC50
CC(O)CNCC(C)O (stereo not given),inactive,–
O=C(O)c1ccccc1O,inactive,–
Cc1ccccc1S,inactive,–
c1ccc2c(c1)-c1ccc3ccc4cccc5cc-2c1c3c45,inactive,–
CC(C)Cc1ccccc1,inactive,–
COc1ccc(C(C)=O)cc1,inactive,–
CC(C)CCCC(C)(C)O,inactive,–
CCCCOCCOC(=O)c1ccccc1C(=O)OCCOCCCC,–,7.61 µM (active)
CC(C)C(=O)c1ccccc1,inactive,–
Cc1cccc(O)c1,inactive,–
CCC(C)(C)C1CCC(OC)CC1 (stereo not given),–,8.16 µM (active)
CCCO[Si](OCCC)(OCCC)OCCC,inactive,–
CC/C=C\CCOC(C)OCC (stereo not given),inactive,–
O=S(=O)(O)CCCN1CCOCC1,inactive,–
CCC(C)(C)C1CCC(=O)CC1,–,15.3 µM (active)
O=C(O)c1cc2ccccc2cc1O,inactive,–
N=C1N=C(N)c2ccccc21,–,47.5 µM (active)
CC(=O)OCC=C(C)CCC=C(C)CCC=C(C)C,–,15.7 µM (active)
CC1=CCC(C(C)(C)O)CC1 (stereo not given),inactive,–
CCOC(=O)CC(C)C,inactive,–
